Screening data as filed in PubChem BioAssay.
Rows were chosen to be rich in hits. Some 2.8% of all compounds tested hit in one or more screens of this group.
POLB inh = qHTS Assay for Inhibitors of DNA Polymerase Beta | P06746 | Pol beta primer extension/strand displacement, fluorescence kinetic | Potency, µM (series often up to 114 µM), for the others: top-dose activity change, negative = inhibition, actives largely listed as inhibitors | hit rate 1.3% among 340,000; further: potency means the concentration at half of the fitted maximal effect; on the % scale 0 is the no-effect control and ±100 the full control effect
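Kinetic readout of DNA synthesis with strand displacement by Pol beta. Compound and 10 nM enzyme sit 15 min at room temperature; 50 nM substrate starts the reaction, read immediately and at 10 min.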
POLK inh = qHTS for Inhibitors of Polymerase Kappa | DNA polymerase kappa (Homo sapiens), Q9UBT6 | purified Pol kappa, fluorescent DNA synthesis assay, 10 min | Potency, µM (highest dose often 107 µM), inactives show at the highest dose activity, negative = inhibition, usual class: inhibitors | hit rate 0.53% among 400,000 | AID 588579, 2011; further: potency means the concentration at half of the fitted maximal effect; on the % scale 0 is the no-effect control and ±100 the full control effect
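Kinetic fluorescence screen: compound preincubated 15 min RT with 10 nM enzyme; 50 nM substrate (final) initiates; reads at 0/10 min.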
POLI inh = qHTS for Inhibitors of Polymerase Iota; Pol iota fluorescent replication assay, 10 min; Potency, µM (series often up to 115 µM), inactives show at the top dose activity, negative = inhibition, most hits filed as inhibitors; hit rate 1% among 390,000; AID 588590, 2011; further: potency means the concentration at half of the fitted maximal effect
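Fluorescent replication assay read twice, at 0 min and 10 min after adding 50 nM (final) substrate. Enzyme (10 nM) and compounds were first incubated 15 min at room temperature; enzyme-free buffer wells were negative controls.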
PI5P4K alpha inh = qHTS for Inhibitors of phosphatidylinositol 5-phosphate 4-kinase (PI5P4K) | Phosphatidylinositol 5-phosphate 4-kinase type-2 alpha (Homo sapiens), P48426 | PI5P4Kalpha enzyme, ADP-Glo luminescence, 60 min; stronger effect = lower value | max response, % | hit rate 1.2% among 330,000 | AID 652105, 2013; active means max response of -50% or lower; inconclusive means between -30% and -50%; inactive means -30% or higher; further: value at the top dose of about 77 µM; on the % scale 0 is the no-effect control and ±100 the full control effect
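ADP-Glo luminescence end-point after a 60 min room-temperature kinase reaction. PI5P4Kalpha and substrate in HEPES pH 7.4 buffer with EGTA, 0.1% CHAPS and 5% DMSO; ATP at 5 microM final.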
WRN helicase inh = qHTS for Inhibitors of WRN Helicase. hit rate 0.46% among 360,000. Potency, µM (series often up to 114 µM), without a hit: top-dose activity change, negative = inhibition, actives largely listed as inhibitors. Bifunctional 3'-5' exonuclease/ATP-dependent helicase WRN (Homo sapiens), Q14191. WRN helicase unwinding, fluorescent forked duplex, kinetic; further: potency means the concentration at half of the fitted maximal effect; on the % scale 0 is the no-effect control and ±100 the full control effect; nearly all actives have a fitted effect of over 55% in size
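Kinetic red-fluorescence monitoring (525/598 nm) tracks WRN helicase activity after 100 nM fluorophore-quencher forked duplex and 2 mM ATP are added to 20 nM enzyme pretreated 15 min at room temperature with compound.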
Pol eta inh-1 = qHTS for Inhibitors of Polymerase Eta; DNA polymerase eta (Homo sapiens), Q9Y253; recombinant Pol eta, fluorescent DNA replication assay; AID 588591, 2011; hit rate 1.2% among 390,000; Potency, µM (top dose mostly 114 µM), for inactives: at the top dose activity change, negative = inhibition, actives largely listed as inhibitors; further: potency means the concentration at half of the fitted maximal effect; on the % scale 0 is the no-effect control and ±100 the full control effect
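Pol eta at 10 nM preincubated with compounds 15 min at room temperature; reaction started with fluorescent substrate (50 nM final) and read kinetically at 0 and 10 min.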
GALK confirm = Confirmation Assay for Inhibitors of Human Galactokinase (GALK); shares compounds with Pol eta inh-1; purified GALK, Kinase-Glo ATP depletion luminescence; Potency, µM (doses to about 115 µM), for the others: top-dose activity, negative = inhibition, usual class: inhibitors; hit rate 70% among 150; AID 2015, 2009
Redox cycling = Confirmatory Assay for Inhibitors of Human Galactokinase (GALK): Phenol-HRP redox assay counterscreen | shares compounds with Pol eta inh-1 | Phenol red-HRP H2O2 redox cycling, absorbance 600 nm | Potency, µM (series often up to 115 µM), without a hit: top-dose activity change, negative = H2O2 signal, most hits filed as inhibitors | hit rate 40% among 150
HEK293 viability = Secondary Assay for Inhibitors of Human Galactokinase (GALK): HEK-293 Cell Viability Assay. shares compounds with Pol eta inh-1. HEK-293 viability, ATP luminescence (CellTiter-Glo), 24/48 h. Potency, µM (titrated, usually from 46.1 µM), without a hit: top-dose activity change, negative = cytotoxicity, actives largely listed as inhibitors. hit rate 10% among 170. AID 2547, 2010; further: potency means the concentration at half of the fitted maximal effect; on the % scale 0 is the no-effect control and ±100 the full control effect
Pol eta inh-2 = qHTS for Inhibitors of Polymerase Eta: Confirmatory Assay for Cherry-picked Compounds; AID 720502, 2013; Potency, µM, most hits filed as inhibitors; Pol eta primer extension, TAMRA/BHQ fluorescence, 10 min; shares compounds with Pol eta inh-1; hit rate 64% among 2,600; further: potency means the concentration at half of the fitted maximal effect
* hit, by the source's call; ? = inconclusive; nt = no result given; [ ] = another dose, or the depositor's remark. Unless noted, the call rests on the fitted dose curve; in most records, active means well fitted curve in the direction sought with a large enough effect; inconclusive means small, poorly fitted or top-dose-only effect, or another doubt; inactive means no such curve, though single readings can be large; an effect the other way counts as inactive or inconclusive.

SMILES	POLB inh	POLK inh	POLI inh	PI5P4K alpha inh	WRN helicase inh	Pol eta inh-1	Pol eta inh-2	others
COc1ccc(C=NNc2ccc([N+](=O)[O-])cc2S(=O)(=O)Nc2ccccc2C(=O)O)cc1OC	nt	-37.0%	35.8%	?	?	35.5µM*	?
O=S1(=O)N=C(SCCO)c2ccccc21	24.0%	-6.2%	-10.1%	-14.6	4.1%	-0.9%	nt
CC(/C=C/c1ccco1)=N/NC(=O)Cc1cccs1	22.4µM*	?	31.6µM*	-52.0*	?	17.8µM*	?
COc1ccc(Cn2c(O)c(C=Nc3ccccc3C(=O)O)c3ccccc3c2=O)cc1	?	-44.6%	?	-12.9	?	20µM*	67.5*
Cc1oc2c(c1C(=O)c1ccc(Cl)cc1)C(=O)C(=O)c1ccccc1-2	32.2%	-7.7%	51.7%	1.0	-35.3%	-14.1%	nt
O=C(Nc1cccc(S(=O)(=O)NC2=NCCCCC2)c1)c1cc(-c2ccncc2)nc2ccccc12	-0.4%	-19.8%	-7.5%	-0.2	-19.6%	-15.1%	nt
COc1cc2cc3c(N)c(C(=O)Nc4sc(C)c(C)c4C#N)sc3nc2cc1OC	7.94µM*	31.6µM*	7.94µM*	nt	?	28.2µM*	30.1*
O=C(COC(=O)c1ccc([N+](=O)[O-])s1)NCc1ccc(F)cc1	?	-27.1%	?	-4.0	-4.6%[11.6 µM]	79.4µM*	?
N#CCSc1nnc(SCC#N)s1	?	?	?	-75.0*	?	20µM*	75.7*
COc1cc(C(CC(=O)N2CCCC2)c2c(OC)cc(OC)c3c(-c4ccccc4)cc(=O)oc23)cc(OC)c1OC (stereo not drawn)	44.7µM*	?	?	?	-3.1%[11.6 µM]	39.8µM*	?
COc1cc(OC)c(C(=O)OCC(=O)N2CCOCC2)cc1OC	17.3%	2.7%	4.6%	0.3	8.1%	-17.6%	nt
Cc1nc(Nc2ccc(C(=O)O)cc2)nc(Nc2ccc(C(=O)O)cc2)c1[N+](=O)[O-]	-1.1%	?	44.7µM*	-56.4*	-20.9%[11.6 µM]	35.5µM*	37.9*
Cc1cc(C)cc(-n2c(SCC(=O)NC3CCCCC3)nc3c([nH]c4ccccc43)c2=O)c1	-1.4%	2.4%[60.1 µM]	-16.0%	nt	nt	-9.1%	nt
CCOc1cc(/C=C2/C(=N)N3C(=NC2=O)SN=C3S(C)(=O)=O)ccc1OS(=O)(=O)c1ccccc1	?	-8.9%	?	-63.4*	-27.4%	79.4µM*	nt	GALK confirm=33.5µM*;Redox cycling=-4.5%;HEK293 viability=8.9%
O=C(NCC(c1cccnc1)N1CCN(c2ccccc2F)CC1)c1ccc(F)cc1 (stereo not drawn)	-1.7%	4.6%	?	nt	nt	-11.9%	nt
COc1ccc(N2CCN(c3csc4ccccc4c3=O)CC2)cc1	4.3%	-2.8%[60.1 µM]	?	nt	nt	-4.2%	nt
COc1cc(OC)c2c(=O)c(O)c(-c3ccc(OC)c(OC)c3)oc2c1	nt	-10.7%[60.1 µM]	nt	nt	nt	nt	nt
